The values that follow come from publication PMC11006913.

Residue numbers refer to the chain shown, from its start.

Test in all cases: PBM; 200 nM protein, PBS
What all share (conditions): dsDNA, one strand shown

Assay [1] has as its target T1, SIX6 (Homo sapiens, UniProt O95475 114-200, L167I).
T1 sequence: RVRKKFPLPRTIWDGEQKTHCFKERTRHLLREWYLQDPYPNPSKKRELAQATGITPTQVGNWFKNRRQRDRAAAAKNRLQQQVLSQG

Assay [2] concerns the target T2, SIX6 (Homo sapiens, UniProt O95475 114-200, L143V).
T2 sequence: T1 sequence with L30V, I54L

Assay [3] concerns the target T3, SIX6 (Homo sapiens, UniProt O95475 114-200, H141N).
T3 sequence: T1 sequence with H28N, I54L

Assay [4] has as its target T4, SIX6 (Homo sapiens, UniProt O95475 114-200, T165P).
T4 sequence: T1 sequence with T52P, I54L

For assay [5], the target named is T5, SIX6 (Homo sapiens, UniProt O95475 114-200, L167M).
T5 sequence: T1 sequence with I54M

Assay [6] concerns the target T6, SIX6 (Homo sapiens, UniProt O95475 114-200, L143M).
T6 sequence: T1 sequence with L30M, I54L

In assay [7] the target is T7, SIX6 (Homo sapiens, UniProt O95475 114-200, L143I).
T7 sequence: T1 sequence with L30I, I54L

For assay [8], the target named is T8, SIX6 (Homo sapiens, UniProt O95475 114-200, T165G).
T8 sequence: T1 sequence with T52G, I54L

The target of assay [9] is T9, SIX6 (Homo sapiens, UniProt O95475 114-200, T139Q).
T9 sequence: T1 sequence with T26Q, I54L

Assay [10] has as its target T10, SIX6 (Homo sapiens, UniProt O95475 114-200, T165A).
T10 sequence: T1 sequence with T52A, I54L

Assay [11] has as its target T11, SIX6 (Homo sapiens, UniProt O95475 114-200, L167V).
T11 sequence: T1 sequence with I54V

Assay [12] has as its target T12, SIX6 (Homo sapiens, UniProt O95475 114-200).
T12 sequence: T1 sequence with I54L

Assay [13] concerns the target T13, SIX6 (Homo sapiens, UniProt O95475 114-200, T165I).
T13 sequence: T1 sequence with T52I, I54L

For ATGATACA, the binding signal with SIX6 [1] was 11.3 upbm affinity estimate (log intensity, higher = more binding, comparable within an allelic series); with SIX6 [2], 10.5 upbm affinity estimate (log intensity, higher = more binding, comparable within an allelic series); in the assay with SIX6 [3], 11.3 upbm affinity estimate (log intensity, higher = more binding, comparable within an allelic series); with SIX6 [4], 9.98 upbm affinity estimate (log intensity, higher = more binding, comparable within an allelic series); with SIX6 [5], 10.8 upbm affinity estimate (log intensity, higher = more binding, comparable within an allelic series); with SIX6 [6], 11.1 upbm affinity estimate (log intensity, higher = more binding, comparable within an allelic series). The binding signal is 10.5 upbm affinity estimate (log intensity, higher = more binding, comparable within an allelic series) with SIX6 [7]; 11.3 upbm affinity estimate (log intensity, higher = more binding, comparable within an allelic series) with SIX6 [8]; 11.2 upbm affinity estimate (log intensity, higher = more binding, comparable within an allelic series) in the assay with SIX6 [9]; 11.2 upbm affinity estimate (log intensity, higher = more binding, comparable within an allelic series) with SIX6 [10]; 11.1 upbm affinity estimate (log intensity, higher = more binding, comparable within an allelic series) with SIX6 [11]; 11.1 upbm affinity estimate (log intensity, higher = more binding, comparable within an allelic series) with SIX6 [12]. For the same sequence, in the assay with SIX6 [13], the binding signal was 11.1 upbm affinity estimate (log intensity, higher = more binding, comparable within an allelic series).

As to TGTATCAA, the binding signal with SIX6 [1] was 11.2 upbm affinity estimate (log intensity, higher = more binding, comparable within an allelic series); with SIX6 [2] it was 10.4 upbm affinity estimate (log intensity, higher = more binding, comparable within an allelic series); with SIX6 [3] it was 11.2 upbm affinity estimate (log intensity, higher = more binding, comparable within an allelic series); with SIX6 [4], 9.94 upbm affinity estimate (log intensity, higher = more binding, comparable within an allelic series); with SIX6 [5], 10.7 upbm affinity estimate (log intensity, higher = more binding, comparable within an allelic series); in the assay with SIX6 [6] it was 11 upbm affinity estimate (log intensity, higher = more binding, comparable within an allelic series). Also, the binding signal with SIX6 [7] was 10.4 upbm affinity estimate (log intensity, higher = more binding, comparable within an allelic series); with SIX6 [8] it was 11.3 upbm affinity estimate (log intensity, higher = more binding, comparable within an allelic series); with SIX6 [9], 11.2 upbm affinity estimate (log intensity, higher = more binding, comparable within an allelic series); with SIX6 [10], 11.3 upbm affinity estimate (log intensity, higher = more binding, comparable within an allelic series); in the assay with SIX6 [11], 11 upbm affinity estimate (log intensity, higher = more binding, comparable within an allelic series); in the assay with SIX6 [12] it was 11.1 upbm affinity estimate (log intensity, higher = more binding, comparable within an allelic series). Also, the binding signal with SIX6 [13] is 11.1 upbm affinity estimate (log intensity, higher = more binding, comparable within an allelic series).

Regarding GGCCCCAA, the binding signal was 8.91 upbm affinity estimate (log intensity, higher = more binding, comparable within an allelic series) in the assay with SIX6 [1]; 8.77 upbm affinity estimate (log intensity, higher = more binding, comparable within an allelic series) with SIX6 [2]; 8.92 upbm affinity estimate (log intensity, higher = more binding, comparable within an allelic series) with SIX6 [3]; 9.01 upbm affinity estimate (log intensity, higher = more binding, comparable within an allelic series) in the assay with SIX6 [4]; 8.96 upbm affinity estimate (log intensity, higher = more binding, comparable within an allelic series) with SIX6 [5]; 8.92 upbm affinity estimate (log intensity, higher = more binding, comparable within an allelic series) with SIX6 [6]. The binding signal with SIX6 [7] is 8.81 upbm affinity estimate (log intensity, higher = more binding, comparable within an allelic series); in the assay with SIX6 [8] it was 8.9 upbm affinity estimate (log intensity, higher = more binding, comparable within an allelic series); with SIX6 [9], 9.04 upbm affinity estimate (log intensity, higher = more binding, comparable within an allelic series); with SIX6 [10], 8.9 upbm affinity estimate (log intensity, higher = more binding, comparable within an allelic series); with SIX6 [11] it was 8.9 upbm affinity estimate (log intensity, higher = more binding, comparable within an allelic series); with SIX6 [12] it was 8.82 upbm affinity estimate (log intensity, higher = more binding, comparable within an allelic series). In the assay with SIX6 [13], the binding signal was 8.91 upbm affinity estimate (log intensity, higher = more binding, comparable within an allelic series).

GAGTATCA: the binding signal with SIX6 [1] was 11.2 upbm affinity estimate (log intensity, higher = more binding, comparable within an allelic series); with SIX6 [2], 10.2 upbm affinity estimate (log intensity, higher = more binding, comparable within an allelic series); in the assay with SIX6 [3], 11.3 upbm affinity estimate (log intensity, higher = more binding, comparable within an allelic series); in the assay with SIX6 [4] it was 9.54 upbm affinity estimate (log intensity, higher = more binding, comparable within an allelic series); with SIX6 [5], 10.6 upbm affinity estimate (log intensity, higher = more binding, comparable within an allelic series); with SIX6 [6], 10.9 upbm affinity estimate (log intensity, higher = more binding, comparable within an allelic series). Further, the binding signal with SIX6 [7] was 10.3 upbm affinity estimate (log intensity, higher = more binding, comparable within an allelic series); with SIX6 [8], 11.3 upbm affinity estimate (log intensity, higher = more binding, comparable within an allelic series); with SIX6 [9] it was 11.2 upbm affinity estimate (log intensity, higher = more binding, comparable within an allelic series); with SIX6 [10], 11.2 upbm affinity estimate (log intensity, higher = more binding, comparable within an allelic series); with SIX6 [11] it was 11 upbm affinity estimate (log intensity, higher = more binding, comparable within an allelic series); with SIX6 [12] it was 10.9 upbm affinity estimate (log intensity, higher = more binding, comparable within an allelic series). For the same sequence, in the assay with SIX6 [13], the binding signal was 11.1 upbm affinity estimate (log intensity, higher = more binding, comparable within an allelic series).

Consider GTATCACA, for which the binding signal in the assay with SIX6 [1] is 11.4 upbm affinity estimate (log intensity, higher = more binding, comparable within an allelic series); with SIX6 [2] it was 10.4 upbm affinity estimate (log intensity, higher = more binding, comparable within an allelic series); with SIX6 [3], 11.4 upbm affinity estimate (log intensity, higher = more binding, comparable within an allelic series); in the assay with SIX6 [4] it was 9.83 upbm affinity estimate (log intensity, higher = more binding, comparable within an allelic series); with SIX6 [5], 10.8 upbm affinity estimate (log intensity, higher = more binding, comparable within an allelic series); with SIX6 [6], 11.2 upbm affinity estimate (log intensity, higher = more binding, comparable within an allelic series). Besides, the binding signal is 10.5 upbm affinity estimate (log intensity, higher = more binding, comparable within an allelic series) with SIX6 [7]; 11.6 upbm affinity estimate (log intensity, higher = more binding, comparable within an allelic series) in the assay with SIX6 [8]; 11.4 upbm affinity estimate (log intensity, higher = more binding, comparable within an allelic series) with SIX6 [9]; 11.4 upbm affinity estimate (log intensity, higher = more binding, comparable within an allelic series) with SIX6 [10]; 11.2 upbm affinity estimate (log intensity, higher = more binding, comparable within an allelic series) in the assay with SIX6 [11]; 11.2 upbm affinity estimate (log intensity, higher = more binding, comparable within an allelic series) with SIX6 [12]. The binding signal with SIX6 [13] is 11.2 upbm affinity estimate (log intensity, higher = more binding, comparable within an allelic series).

For the sequence ATTATACC, the binding signal was 10.8 upbm affinity estimate (log intensity, higher = more binding, comparable within an allelic series) with SIX6 [1]; 10.3 upbm affinity estimate (log intensity, higher = more binding, comparable within an allelic series) with SIX6 [2]; 10.7 upbm affinity estimate (log intensity, higher = more binding, comparable within an allelic series) with SIX6 [3]; 10.1 upbm affinity estimate (log intensity, higher = more binding, comparable within an allelic series) with SIX6 [4]; 10.5 upbm affinity estimate (log intensity, higher = more binding, comparable within an allelic series) in the assay with SIX6 [5]; 10.8 upbm affinity estimate (log intensity, higher = more binding, comparable within an allelic series) in the assay with SIX6 [6]. Besides, the binding signal is 10.3 upbm affinity estimate (log intensity, higher = more binding, comparable within an allelic series) in the assay with SIX6 [7]; 10.8 upbm affinity estimate (log intensity, higher = more binding, comparable within an allelic series) with SIX6 [8]; 10.8 upbm affinity estimate (log intensity, higher = more binding, comparable within an allelic series) in the assay with SIX6 [9]; 10.7 upbm affinity estimate (log intensity, higher = more binding, comparable within an allelic series) with SIX6 [10]; 10.5 upbm affinity estimate (log intensity, higher = more binding, comparable within an allelic series) with SIX6 [11]; 10.7 upbm affinity estimate (log intensity, higher = more binding, comparable within an allelic series) in the assay with SIX6 [12]. In addition, the binding signal in the assay with SIX6 [13] is 10.6 upbm affinity estimate (log intensity, higher = more binding, comparable within an allelic series).
